Drawing on PubChem BioAssay (EPA / NIEHS), this text covers outcome and AC50 for 11 compounds.

Assay [1] can be described thus: ATG_TAL_CIS: Attagene CIS-FACTORIAL HepG2 Assay for human TAL Basal Promoter (AID 2282966; active means hit-call score of the fitted dose curve at least 0.9, where 1 is the maximum; inactive means score below 0.9;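 further: background control endpoint measuring basal TAL promoter reporter mRNA not a specific factor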). As to conditions: HepG2 Attagene cis-factorial TAL promoter reporter; actives raise or lower the signal. The essentials:
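Steps: transfect HepG2 with multiple reporter transcription units; dose 24 h; isolate RNA, reverse-transcribe, PCR-amplify, label with 6-FAM, digest with HpaI; resolve by capillary electrophoresis. Bidirectional fitting against DMSO baseline.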

Assay [2] can be described thus: ATG_TGFb_CIS: Attagene CIS-FACTORIAL HepG2 Assay for human Transforming Growth Factor (TGF) (AID 2282967; active means hit-call score of the fitted dose curve at least 0.9, where 1 is the maximum; inactive means score below 0.9). As to conditions: HepG2 Attagene CIS TGFb reporter, mRNA transcription; actives raise or lower the signal. The essentials:
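Liver HepG2 line, cis-factorial reporter panel, 24 h dosing. Quantitation: RT-PCR products labeled with 6-FAM, cut with HpaI, resolved by capillary electrophoresis; DMSO-referenced bidirectional analysis.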

Assay [3] can be described thus: ATG_VDRE_CIS: Attagene CIS-FACTORIAL HepG2 Assay for human Vitamin D Receptor Element (VDRE) (AID 2282968; active means hit-call score of the fitted dose curve at least 0.9, where 1 is the maximum; inactive means score below 0.9). Conditions: HepG2 VDRE cis-reporter transcription, actives raise or lower the signal. The essentials: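 Transiently transfected HepG2 cells carrying cis-regulated reporter transcription units were exposed for 24 h. Reporter mRNA was measured by RT-PCR with fluorescent labelling and capillary electrophoresis, and fitted in both directions against DMSO.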

In assay [4] the target is Steroid hormone receptor ERR1 (Homo sapiens) (UniProt P11474). Nature of the assay: ATG_ERRa_TRANS: Attagene TRANS-FACTORIAL HepG2 Assay for human Estrogen-Related Receptor alpha (ERRa) (AID 2282971). Conditions: HepG2 Attagene TRANS reporter, ERRa transactivation. A digest of the protocol:
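Signal gain relative to DMSO for an ERRa-Gal4 chimeric receptor, read as reporter mRNA by RT-PCR/capillary electrophoresis. Human HepG2 liver cells, transient multiplex reporter transfection, 24 h chemical exposure.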

Assay [5] addresses X-box-binding protein 1 (Homo sapiens) (UniProt P17861). The experiment in a line: ATG_Xbp1_CIS: Attagene CIS-FACTORIAL HepG2 Assay for human X-box Binding Protein 1 (XBP1) (AID 2282972; active means hit-call score of the fitted dose curve at least 0.9, where 1 is the maximum; inactive means score below 0.9). As to conditions: HepG2 XBP1 cis-element reporter, Attagene multiplex; actives raise or lower the signal. The essentials: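 HepG2, transient MRTU transfection (cis-promoter driven), 24 h compound exposure. Total RNA → oligo(dT) RT → PCR → 6-FAM labeling → HpaI cut → CE. Bidirectional fit vs DMSO.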

A short description of assay [6]: ATG_GAL4_TRANS: Attagene TRANS-FACTORIAL HepG2 Assay for GAL4 (Internal Marker) (AID 2282976). As to conditions: HepG2 Attagene TRANS GAL4 internal marker reporter. The essentials:
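Liver HepG2 line bearing multiplexed GAL4-UAS reporter constructs; 24 h chemical treatment. Transcripts were quantified as fluorescent fragments on capillary electrophoresis after RT-PCR and HpaI cut, with activity fitted upward from DMSO.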

In assay [7] the target is Estrogen-related receptor gamma (Homo sapiens) (UniProt P62508). The experiment in a line: ATG_ERRg_TRANS: Attagene TRANS-FACTORIAL HepG2 Assay for human Estrogen-Related Receptor gamma (ERRg) (AID 2282977).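 Further: hits increase reporter signal over DMSO so potencies reflect activators.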 As to conditions: HepG2 Attagene TRANS reporter, ERRg transactivation. A digest of the protocol: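 HepG2 cells transiently transfected with multiplexed GAL4-UAS reporter units driven by chimeric NR-Gal4 proteins; 24 h exposure. Reporter mRNA quantified by RT-PCR, fluorescent labelling, HpaI digestion and capillary electrophoresis; gain of signal vs DMSO.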
Sequence of Estrogen-related receptor gamma (Homo sapiens) (P62508 whole entry, looked up, the tested form may be a part): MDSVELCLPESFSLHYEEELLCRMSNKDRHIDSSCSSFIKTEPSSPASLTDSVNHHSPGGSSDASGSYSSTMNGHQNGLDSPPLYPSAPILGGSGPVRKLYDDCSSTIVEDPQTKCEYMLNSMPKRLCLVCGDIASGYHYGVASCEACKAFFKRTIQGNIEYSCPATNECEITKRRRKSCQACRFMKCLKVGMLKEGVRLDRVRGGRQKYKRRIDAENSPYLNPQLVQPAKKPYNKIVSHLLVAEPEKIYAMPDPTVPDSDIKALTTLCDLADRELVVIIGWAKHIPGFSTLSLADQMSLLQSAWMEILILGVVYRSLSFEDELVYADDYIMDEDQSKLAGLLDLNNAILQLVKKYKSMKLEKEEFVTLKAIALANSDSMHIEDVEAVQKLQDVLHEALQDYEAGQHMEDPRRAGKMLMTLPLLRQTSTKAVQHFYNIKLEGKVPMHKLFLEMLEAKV

The target of assay [8] is Bile acid receptor (Homo sapiens) (UniProt Q96RI1). Nature of the assay: ATG_FXR_TRANS: Attagene TRANS-FACTORIAL HepG2 Assay for Farnesoid X Receptor (FXR) (AID 2282979).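 Further: hits raise reporter mRNA above DMSO so AC50 marks FXR activation.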 Conditions: HepG2 Attagene TRANS FXR-GAL4 reporter transcription. A digest of the protocol:
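After 24 h chemical treatment of transfected HepG2 cells, GAL4-UAS reporter transcripts driven by an exogenous FXR-GAL4 fusion were measured by RT-PCR and capillary electrophoresis. Increases over DMSO were fitted.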

In assay [9] the target is Oxysterols receptor LXR-alpha (Homo sapiens) (UniProt Q13133). Nature of the assay: ATG_LXRa_TRANS: Attagene TRANS-FACTORIAL HepG2 Assay for human Liver X Receptor alpha (LXRa) (AID 2282980). As to conditions: HepG2 Attagene TRANS reporter, LXRa transactivation. A digest of the protocol: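 In this multiplexed TRANS system, compounds act on HepG2 cells carrying GAL4-UAS reporter units and a receptor-GAL4 fusion for 24 h. Induced reporter RNA is amplified, fluorescently labelled and sized by capillary electrophoresis, with DMSO as baseline.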
Sequence of Oxysterols receptor LXR-alpha (Homo sapiens) (Q13133 whole entry, looked up, the tested form may be a part): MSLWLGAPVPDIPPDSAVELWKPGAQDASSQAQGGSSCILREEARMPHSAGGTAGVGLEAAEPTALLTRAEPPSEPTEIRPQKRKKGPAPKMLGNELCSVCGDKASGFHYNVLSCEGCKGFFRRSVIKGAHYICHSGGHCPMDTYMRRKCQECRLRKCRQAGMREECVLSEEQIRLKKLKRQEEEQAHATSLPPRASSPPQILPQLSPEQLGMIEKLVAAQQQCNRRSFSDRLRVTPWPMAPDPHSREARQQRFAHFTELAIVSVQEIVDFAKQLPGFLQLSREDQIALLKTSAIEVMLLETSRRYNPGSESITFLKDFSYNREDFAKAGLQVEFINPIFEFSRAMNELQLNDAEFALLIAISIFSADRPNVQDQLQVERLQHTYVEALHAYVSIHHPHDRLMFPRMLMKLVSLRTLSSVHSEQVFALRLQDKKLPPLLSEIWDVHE

The target in assay [10] is Oxysterols receptor LXR-beta (Homo sapiens) (UniProt P55055). The experiment in a line: ATG_LXRb_TRANS: Attagene TRANS-FACTORIAL HepG2 Assay for human Liver X Receptor beta (LXRb) (AID 2282981). As to conditions: HepG2 Attagene TRANS GAL4-LXRb reporter, mRNA. A digest of the protocol:
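HepG2 cells transiently transfected with GAL4-UAS reporter units for chimeric NR-Gal4 proteins, dosed for 24 h. Reporter transcripts measured by RT-PCR and capillary electrophoresis; gain-of-signal fitting relative to DMSO.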

The nature of assay [11]: ATG_M_06_TRANS: Attagene TRANS-FACTORIAL HepG2 Assay for M06 Transcription Factor (Internal Marker) (AID 2282983).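 Further: reporter transcript level by RT-PCR then capillary electrophoresis fluorescence.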 Conditions: HepG2 Attagene TRANS M06 internal marker reporter. The essentials:
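Internal-marker background readout from a multiplexed TRANS reporter system in HepG2; 24 h dosing; mRNA induction quantified by RT-PCR plus capillary electrophoresis fluorescence; DMSO as negative control and baseline.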

Assay [12] can be described thus: ATG_M_32_TRANS: Attagene TRANS-FACTORIAL HepG2 Assay for M32 Transcription Factor (Internal Marker) (AID 2282984).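 Further: transcript level of a background control reporter unit measured by RT-PCR and capillary electrophoresis.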 As to conditions: HepG2 Attagene TRANS M32 internal marker reporter. A digest of the protocol: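 HepG2 cells transiently transfected with GAL4-UAS reporter units, dosed for 24 hours. Reporter mRNA quantified by RT-PCR, 6-FAM labelling, HpaI digestion and capillary electrophoresis; internal-marker signal fitted upward relative to DMSO.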

The target of assay [13] is Nuclear receptor subfamily 4 group A member 2 (Homo sapiens) (UniProt P43354). The experiment in a line: ATG_NURR1_TRANS: Attagene TRANS-FACTORIAL HepG2 Assay for human Nuclear Receptor Related Protein 1 (NURR1) (AID 2282985). As to conditions: HepG2 Attagene TRANS reporter, mRNA readout. The essentials:
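HepG2 cells transiently transfected with NURR1-Gal4 chimera and GAL4-UAS reporter units; after 24 hr compound exposure, reporter mRNA quantified by RT-PCR and capillary electrophoresis; gain of signal fitted against DMSO.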

Assay [14] deals with Transcriptional activator Myb (Homo sapiens) (UniProt P10242). The experiment in a line: ATG_Myb_CIS: Attagene CIS-FACTORIAL HepG2 Assay for human Myeloblastosis (Myb) Proto-Oncogene Transcription Factor (AID 2282986; active means hit-call score of the fitted dose curve at least 0.9, where 1 is the maximum; inactive means score below 0.9). As to conditions: HepG2 Attagene CIS-FACTORIAL Myb reporter transcription; actives raise or lower the signal. A digest of the protocol: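 Fluorescence signals from capillary electrophoresis of RT-PCR-amplified reporter cDNA give the read-out. Cells: HepG2 transfected with multiple cis-regulated reporter units. Exposure lasts 24 hours; DMSO defines baseline for gain or loss of signal.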

The target in assay [15] is Nuclear respiratory factor 1 (Homo sapiens) (UniProt Q16656). Nature of the assay: ATG_NRF1_CIS: Attagene CIS-FACTORIAL HepG2 Assay for human Nuclear Respiratory Factor 1 (NRF1) Orphan Gene (AID 2282987; active means hit-call score of the fitted dose curve at least 0.9, where 1 is the maximum; inactive means score below 0.9). As to conditions: HepG2 NRF1 cis-element reporter, Attagene multiplex; actives raise or lower the signal. The essentials: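 Transcriptional reporter readout, one component of a 52-endpoint multiplexed HepG2 panel. Exposure 24 h; mRNA detected via RT-PCR and fluorescent capillary electrophoresis; fitting in both directions against DMSO.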
Sequence of Nuclear respiratory factor 1 (Homo sapiens) (Q16656 whole entry, looked up): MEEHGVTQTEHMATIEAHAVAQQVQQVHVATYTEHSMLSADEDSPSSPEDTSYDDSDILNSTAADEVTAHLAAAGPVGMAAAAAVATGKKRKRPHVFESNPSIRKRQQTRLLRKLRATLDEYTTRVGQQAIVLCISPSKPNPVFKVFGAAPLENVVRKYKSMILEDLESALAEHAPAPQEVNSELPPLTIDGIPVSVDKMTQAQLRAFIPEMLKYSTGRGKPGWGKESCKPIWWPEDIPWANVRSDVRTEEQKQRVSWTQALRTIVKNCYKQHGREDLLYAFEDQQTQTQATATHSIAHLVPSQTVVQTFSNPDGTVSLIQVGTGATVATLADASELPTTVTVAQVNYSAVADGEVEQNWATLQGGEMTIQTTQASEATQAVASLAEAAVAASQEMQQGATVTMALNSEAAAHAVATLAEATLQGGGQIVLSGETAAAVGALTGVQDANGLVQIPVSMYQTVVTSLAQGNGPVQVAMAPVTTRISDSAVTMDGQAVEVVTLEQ

Assay [16] is described as follows: ATG_M_19_TRANS: Attagene TRANS-FACTORIAL HepG2 Assay for M19 Transcription Factor (Internal Marker) (AID 2282974). Conditions: HepG2 Attagene TRANS-FACTORIAL M19 internal marker reporter. The essentials:
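Measured here: internal-marker reporter transcript from HepG2 cells transfected with MRTUs, harvested at 24 h. cDNA PCR products were 6-FAM labelled by primer extension, cut with HpaI for 2 h at 37 C, and resolved by CE.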

Assay [17] concerns the target Hepatocyte nuclear factor 4-alpha (Homo sapiens) (UniProt P41235). The experiment in a line: ATG_HNF4a_TRANS: Attagene TRANS-FACTORIAL HepG2 Assay for human Hepatocyte Nuclear Factor 4 alpha (HNF4a) (AID 2282982). Conditions: HepG2 HNF4a transactivation reporter, mRNA readout. A digest of the protocol:
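HepG2 cells transiently transfected with HNF4a-Gal4 chimera and GAL4-UAS reporter units, dosed for 24 h. Reporter mRNA measured by RT-PCR, fluorescent primer extension and capillary electrophoresis; gain-of-signal fitted relative to DMSO.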

The target in assay [18] is Glucocorticoid receptor (Homo sapiens) (UniProt P04150). The experiment in a line: ATG_GR_TRANS: Attagene TRANS-FACTORIAL HepG2 Assay for human Glucocorticoid Receptor (GR) (AID 2282978).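 Further: activators score as hits since higher reporter transcript over DMSO is fitted.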 As to conditions: HepG2 Attagene TRANS GR reporter, mRNA transcription. A digest of the protocol:
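Measurement of GAL4-UAS-driven reporter mRNA in human HepG2 liver cells 24 h post-dosing, using RT-PCR with fluorescent labelling and capillary electrophoresis; the transfected constructs report exogenous NR-GAL4 chimera activity, fitted upward against DMSO.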

Results filed as inconclusive are left out. Calls of active or inactive are those of the source. How the source made its calls, unless noted: active means hit-call score of the fitted dose curve at least 0.9, where 1 is the maximum; inconclusive means response in the unintended direction; inactive means score below 0.9.

One may read the AC50 as the concentration giving half of the maximal activity seen.

Sequence of Nuclear receptor subfamily 4 group A member 2 (Homo sapiens) (P43354 whole entry, looked up, the tested form may be a part): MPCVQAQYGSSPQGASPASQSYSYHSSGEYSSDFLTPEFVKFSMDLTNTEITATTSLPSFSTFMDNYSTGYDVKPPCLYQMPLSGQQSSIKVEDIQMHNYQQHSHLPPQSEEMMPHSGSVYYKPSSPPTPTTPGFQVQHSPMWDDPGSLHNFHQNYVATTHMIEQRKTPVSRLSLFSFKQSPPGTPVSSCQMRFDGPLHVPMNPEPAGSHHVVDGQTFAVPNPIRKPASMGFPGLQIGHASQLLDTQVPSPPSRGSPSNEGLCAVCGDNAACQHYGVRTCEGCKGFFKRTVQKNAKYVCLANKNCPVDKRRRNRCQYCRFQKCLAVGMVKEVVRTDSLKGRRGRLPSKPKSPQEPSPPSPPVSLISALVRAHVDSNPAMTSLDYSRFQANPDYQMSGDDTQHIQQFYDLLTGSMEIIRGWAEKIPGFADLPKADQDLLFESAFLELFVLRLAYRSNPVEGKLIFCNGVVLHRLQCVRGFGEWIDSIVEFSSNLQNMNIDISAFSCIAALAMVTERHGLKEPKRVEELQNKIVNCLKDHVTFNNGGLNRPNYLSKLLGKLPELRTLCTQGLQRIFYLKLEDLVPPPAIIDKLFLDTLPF
Sequence of Oxysterols receptor LXR-beta (Homo sapiens) (P55055 whole entry, looked up, the tested form may be a part): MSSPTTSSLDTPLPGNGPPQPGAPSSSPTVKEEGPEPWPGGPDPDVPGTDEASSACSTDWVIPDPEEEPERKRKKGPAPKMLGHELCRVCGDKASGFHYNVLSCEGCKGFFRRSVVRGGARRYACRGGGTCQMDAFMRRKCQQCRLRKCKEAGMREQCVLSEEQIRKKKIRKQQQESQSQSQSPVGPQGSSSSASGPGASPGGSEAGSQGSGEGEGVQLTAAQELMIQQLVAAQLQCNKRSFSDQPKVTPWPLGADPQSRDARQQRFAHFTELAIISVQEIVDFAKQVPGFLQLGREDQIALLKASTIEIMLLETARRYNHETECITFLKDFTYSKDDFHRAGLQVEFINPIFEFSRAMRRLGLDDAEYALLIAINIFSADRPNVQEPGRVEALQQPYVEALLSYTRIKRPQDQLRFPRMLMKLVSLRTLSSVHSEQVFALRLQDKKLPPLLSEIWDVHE
Sequence of Hepatocyte nuclear factor 4-alpha (Homo sapiens) (P41235 whole entry, looked up, the tested form may be a part): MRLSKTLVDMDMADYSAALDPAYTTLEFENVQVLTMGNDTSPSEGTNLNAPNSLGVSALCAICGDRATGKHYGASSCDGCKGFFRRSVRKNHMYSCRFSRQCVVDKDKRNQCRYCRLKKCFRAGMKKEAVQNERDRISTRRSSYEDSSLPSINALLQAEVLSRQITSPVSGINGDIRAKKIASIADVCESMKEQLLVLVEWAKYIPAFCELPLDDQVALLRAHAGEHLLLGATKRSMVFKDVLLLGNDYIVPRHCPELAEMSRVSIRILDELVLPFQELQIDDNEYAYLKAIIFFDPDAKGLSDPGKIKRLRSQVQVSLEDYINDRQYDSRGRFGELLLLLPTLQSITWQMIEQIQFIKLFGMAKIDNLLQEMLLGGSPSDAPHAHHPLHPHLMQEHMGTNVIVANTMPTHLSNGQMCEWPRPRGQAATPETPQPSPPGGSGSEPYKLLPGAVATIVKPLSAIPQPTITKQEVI
Sequence of Glucocorticoid receptor (Homo sapiens) (P04150 whole entry, looked up, the tested form may be a part): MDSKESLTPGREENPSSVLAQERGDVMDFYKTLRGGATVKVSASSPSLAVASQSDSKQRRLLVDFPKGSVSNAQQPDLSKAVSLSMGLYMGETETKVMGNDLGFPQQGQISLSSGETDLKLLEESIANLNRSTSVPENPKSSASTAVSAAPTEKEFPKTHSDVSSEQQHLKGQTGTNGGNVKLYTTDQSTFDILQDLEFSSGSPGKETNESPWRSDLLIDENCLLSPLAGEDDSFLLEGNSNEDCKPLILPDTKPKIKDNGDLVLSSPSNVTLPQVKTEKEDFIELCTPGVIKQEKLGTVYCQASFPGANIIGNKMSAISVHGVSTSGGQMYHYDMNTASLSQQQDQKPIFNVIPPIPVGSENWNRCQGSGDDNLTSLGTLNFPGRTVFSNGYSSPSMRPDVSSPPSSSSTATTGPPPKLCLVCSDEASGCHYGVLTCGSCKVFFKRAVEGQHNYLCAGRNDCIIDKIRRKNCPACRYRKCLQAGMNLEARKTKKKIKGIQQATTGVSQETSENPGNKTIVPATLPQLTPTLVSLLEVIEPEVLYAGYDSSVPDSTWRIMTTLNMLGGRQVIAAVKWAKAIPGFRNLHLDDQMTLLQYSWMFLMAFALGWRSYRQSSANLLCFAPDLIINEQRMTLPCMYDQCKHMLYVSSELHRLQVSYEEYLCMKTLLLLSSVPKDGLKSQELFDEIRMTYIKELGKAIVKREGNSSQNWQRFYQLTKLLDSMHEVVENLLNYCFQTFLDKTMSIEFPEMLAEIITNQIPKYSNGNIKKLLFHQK
Sequence of X-box-binding protein 1 (Homo sapiens) (P17861 whole entry, looked up): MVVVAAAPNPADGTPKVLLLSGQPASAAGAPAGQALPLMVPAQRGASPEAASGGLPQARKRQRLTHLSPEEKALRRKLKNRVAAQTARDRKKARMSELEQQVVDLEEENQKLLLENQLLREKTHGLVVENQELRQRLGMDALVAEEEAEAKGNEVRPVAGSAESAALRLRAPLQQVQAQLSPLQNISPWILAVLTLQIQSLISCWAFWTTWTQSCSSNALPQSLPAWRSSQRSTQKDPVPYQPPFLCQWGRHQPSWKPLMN
Sequence of Steroid hormone receptor ERR1 (Homo sapiens) (P11474 whole entry, looked up, the tested form may be a part): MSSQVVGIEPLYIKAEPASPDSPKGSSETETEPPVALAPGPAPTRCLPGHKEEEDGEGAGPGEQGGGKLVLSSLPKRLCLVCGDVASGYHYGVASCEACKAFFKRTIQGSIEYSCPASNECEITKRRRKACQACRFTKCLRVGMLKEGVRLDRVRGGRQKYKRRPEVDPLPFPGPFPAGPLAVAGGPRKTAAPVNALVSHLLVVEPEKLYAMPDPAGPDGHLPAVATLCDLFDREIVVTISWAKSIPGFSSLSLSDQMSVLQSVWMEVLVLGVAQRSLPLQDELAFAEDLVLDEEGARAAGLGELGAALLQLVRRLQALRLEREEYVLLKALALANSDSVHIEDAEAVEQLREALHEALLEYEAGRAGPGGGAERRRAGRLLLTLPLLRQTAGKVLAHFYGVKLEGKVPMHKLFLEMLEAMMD
Sequence of Bile acid receptor (Homo sapiens) (Q96RI1 whole entry, looked up, the tested form may be a part): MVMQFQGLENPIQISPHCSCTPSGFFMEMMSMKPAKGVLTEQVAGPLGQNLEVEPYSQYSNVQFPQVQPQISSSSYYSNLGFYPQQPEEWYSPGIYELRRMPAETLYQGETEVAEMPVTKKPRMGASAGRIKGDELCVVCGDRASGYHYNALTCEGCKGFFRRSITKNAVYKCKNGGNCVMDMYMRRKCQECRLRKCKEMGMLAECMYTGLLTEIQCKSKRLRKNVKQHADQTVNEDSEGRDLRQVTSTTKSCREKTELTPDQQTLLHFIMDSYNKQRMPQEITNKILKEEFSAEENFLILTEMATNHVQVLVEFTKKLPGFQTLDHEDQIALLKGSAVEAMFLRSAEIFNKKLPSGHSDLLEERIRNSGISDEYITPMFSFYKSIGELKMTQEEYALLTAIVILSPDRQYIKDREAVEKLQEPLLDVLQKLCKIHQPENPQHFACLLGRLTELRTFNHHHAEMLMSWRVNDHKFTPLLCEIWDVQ

With `CCCCOC(=O)CCCCCCCC(=O)OCCCC`, the call in [1], in [2], in [3], in [4], in assay [5] and in [6] was inactive. The result in assay [7], in assay [8], in assay [9], in [10], in assay [11] and in assay [12] was inactive. Further, the result in assay [13], in [14] and in [15] was inactive.

On to `CN(C)c1ccncc1`, for which the compound was classed as inactive in assay [1], in assay [2], in assay [3], in assay [4], in assay [5] and in assay [16]. The outcome in assay [7], in assay [17], in assay [14] and in assay [15] was inactive.

With `CCCCCCOC(=O)C(C)C`, the call in [1], in [2], in assay [3], in [4], in [5] and in assay [7] was inactive. The compound was called inactive in assay [10], in [17], in assay [11], in [14] and in assay [15].

Regarding `COc1ccc(COC(C)=O)cc1`, the compound was classed as inactive in assay [1], in assay [2], in [3], in assay [4], in [5] and in [16]. Besides, the compound was called inactive in [7], in [8], in assay [10], in assay [17], in assay [11] and in assay [13]. For the same compound, the outcome in assay [14] and in [15] was inactive.

As to `CCCCCCCCC=CCCCCCCCC1=NCCN1CCO`, the call in assay [1], in assay [3], in [4], in assay [5], in assay [16] and in [7] was inactive. The call in [8], in assay [10], in [17], in assay [11], in assay [14] and in [15] was inactive. Besides, the concentration at half-maximal activity (AC50) in assay [2] was 0.666 µM (active).

`CCCC1O[C@@H]2C[C@H]3[C@@H]4CCC5=CC(=O)C=C[C@]5(C)[C@H]4[C@@H](O)C[C@]3(C)[C@]2(C(=O)CO)O1` (stereo partly specified): the compound was classed as inactive in assay [1], in assay [3], in [4], in [5], in [8] and in assay [11]. Also, the compound was called inactive in assay [13], in [14] and in [15]. Besides, the AC50 in assay [2] was 9.41 µM (active).

On to `CCCCC1CCC(O)CC1` (stereo unspecified), for which the outcome in assay [1], in assay [2], in assay [3], in assay [5], in assay [6] and in assay [18] was inactive. Moreover, the compound was classed as inactive in assay [8], in [17], in assay [11], in [12], in [13] and in assay [14]. Also, in assay [15], the call was inactive.

`COc1cc(CCC(C)=O)ccc1O`: the call in [1], in assay [2], in assay [3], in [5], in [6] and in assay [7] was inactive. In addition, the compound was called inactive in assay [18], in [8], in assay [10], in assay [12], in assay [13] and in assay [14]. Moreover, the compound was classed as inactive in assay [15].

Regarding `CCC(C)=O`, the compound was called inactive in assay [1], in assay [2], in [3], in assay [5], in [6] and in [7]. The compound was called inactive in assay [18], in assay [8], in assay [17], in assay [11], in assay [14] and in [15].

`CCCCC(CC)C(=O)OC(C)C` (stereo unspecified): the result in assay [1], in [2], in [3], in [5], in [16] and in assay [6] was inactive. Besides, the outcome in assay [10], in [11], in [12], in assay [13], in assay [14] and in [15] was inactive.

As to `Cc1ncc[nH]1`, the call in assay [1], in [2], in [3], in assay [5], in assay [16] and in assay [18] was inactive. The result in [8], in assay [9], in assay [17], in assay [11], in assay [12] and in assay [14] was inactive. The compound was classed as inactive in assay [15].
